Data taken from the supplement of paper PMC3334620.
Whole data set: some 33,000 sequences, median “E-score (-0.5 to 0.5)” near -0.054, cut for the highest 2% near 0.39. The sample holds the highest values, similar sequences and a random draw of the others, so the mix is not that of the screen.

These sequences were tested against Ylr278c (UniProt Q05854) (assay: PBM E-score (8-mer binding enrichment) (E-score (-0.5 to 0.5)); higher = stronger / more preferred TF binding). Conditions: protein concentration: 200 nM; construct: GST-DNA-binding domain.
Experimental: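 Universal 'all 10-mer' protein binding microarrays (Agilent AMADID 015681) probed with GST-tagged S. cerevisiae TFs (full-length or DBD) made by in vitro transcription/translation (PURExpress), about 100-200 nM. Bound TF was detected with fluorescent anti-GST. Each ungapped 8-mer (which stands for itself and its reverse complement) is scored by the PBM enrichment score (E-score), a modified Wilcoxon-Mann-Whitney statistic from -0.5 to +0.5, computed with the Universal PBM Analysis Suite. Scale: above 0.35 generally sequence-specific binding.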

UniProt Q05854, sequence (Q05854 whole entry, the tested form may be a part): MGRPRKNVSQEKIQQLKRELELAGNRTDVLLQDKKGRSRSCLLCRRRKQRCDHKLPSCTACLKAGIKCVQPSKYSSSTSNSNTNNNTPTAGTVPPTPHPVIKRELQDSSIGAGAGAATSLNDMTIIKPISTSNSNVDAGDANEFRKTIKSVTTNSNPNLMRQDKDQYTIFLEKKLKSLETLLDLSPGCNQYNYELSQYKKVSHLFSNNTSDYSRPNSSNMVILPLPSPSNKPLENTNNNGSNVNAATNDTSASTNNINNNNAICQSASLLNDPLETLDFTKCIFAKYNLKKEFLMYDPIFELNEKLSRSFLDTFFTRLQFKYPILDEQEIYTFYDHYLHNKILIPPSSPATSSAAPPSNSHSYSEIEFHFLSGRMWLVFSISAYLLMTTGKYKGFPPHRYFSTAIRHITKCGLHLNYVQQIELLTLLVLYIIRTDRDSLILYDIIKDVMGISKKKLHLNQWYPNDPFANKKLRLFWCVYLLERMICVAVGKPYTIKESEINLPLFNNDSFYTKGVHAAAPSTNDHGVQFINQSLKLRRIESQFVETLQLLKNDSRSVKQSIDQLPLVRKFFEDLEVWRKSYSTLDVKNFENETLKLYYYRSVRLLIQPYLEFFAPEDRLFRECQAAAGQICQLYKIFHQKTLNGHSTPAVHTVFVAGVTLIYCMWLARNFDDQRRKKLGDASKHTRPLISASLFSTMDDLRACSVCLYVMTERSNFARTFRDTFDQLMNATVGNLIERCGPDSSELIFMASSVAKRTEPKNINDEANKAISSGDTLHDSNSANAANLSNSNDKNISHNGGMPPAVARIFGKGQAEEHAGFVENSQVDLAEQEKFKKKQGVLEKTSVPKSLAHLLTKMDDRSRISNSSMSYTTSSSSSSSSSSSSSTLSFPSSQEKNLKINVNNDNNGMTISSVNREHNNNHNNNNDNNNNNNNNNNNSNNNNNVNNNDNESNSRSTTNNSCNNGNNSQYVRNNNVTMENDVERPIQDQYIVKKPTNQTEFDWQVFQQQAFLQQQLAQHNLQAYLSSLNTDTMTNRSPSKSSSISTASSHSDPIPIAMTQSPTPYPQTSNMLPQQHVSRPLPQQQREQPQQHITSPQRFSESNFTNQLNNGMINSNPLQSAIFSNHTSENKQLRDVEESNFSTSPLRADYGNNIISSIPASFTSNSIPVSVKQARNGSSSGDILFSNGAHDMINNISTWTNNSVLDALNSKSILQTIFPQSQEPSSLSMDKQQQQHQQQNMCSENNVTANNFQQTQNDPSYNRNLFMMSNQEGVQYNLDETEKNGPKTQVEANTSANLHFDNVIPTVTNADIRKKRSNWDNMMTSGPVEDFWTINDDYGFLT

Sequence | PBM E-score
CGCCGTAC | 0.163
ATGTGGGA | -0.101
GTTTCTGA | 0.0572
CATGCCGA | 0.217
TAGCCGCA | 0.041
CTCCGCAG | 0.418
ACGGAAAC | 0.278
CAGGTTGG | -0.138
ATTGGAAG | -0.0562
AAAGTCCG | 0.482
AAAGGCCG | 0.37
GAGTCTCC | 0.291
AAATACGG | 0.14
CTCTGACC | -0.148
AAGACGCA | -0.074
CATCAAGC | -0.0328
CCATCGGC | 0.282
AGCCGGGA | 0.272
AATTTCGT | -0.0607
CACACCGG | 0.283
GCTCCAGA | -0.103
GTACGGAA | 0.31
AATCGGAA | 0.416
AACGCCAA | -0.0358
ACTGTCAG | -0.147

Sequence | PBM E-score
CGCCGGTA | 0.352
GCTCGGAA | 0.338
ATAGCGAA | -0.144
AAGCTCCT | -0.0423
AGTCCTAA | -0.163
TGGAGCCA | -0.194
AAGCCCGT | 0.0339
CTGAGTTA | -0.248
GAGACTCC | 0.249
GTCCGAAA | 0.426
CCCTCAGC | -0.0523
CTGCCGGA | 0.355
CCTCTCCG | 0.333
ACTCGGAC | 0.383
GATTCCCA | 0.0255
CTCCGGAA | 0.479
AATCCCGA | 0.42
TCTCCTCA | -0.147
ACACGGAG | 0.419
AAGGAAGC | -0.162
ATGGCTGA | -0.344
GCAAGTGC | -0.274
GGAAGTAC | 0.253
CAATTCCC | 0.19
CCACGGAA | 0.34

Sequence | PBM E-score
AGTGCGTA | -0.0325
CCGGGGAC | 0.242
GATTATGA | -0.0204
AAATGTGA | -0.146
GCGGTGTA | 0.132
CGAACTAA | -0.0681
AATGCGGT | 0.116
CGAGATCA | 0.013
AAGCCACG | -0.0652
GCCGGGCA | 0.304
GATTCCGA | 0.413
CTTGGCGA | -0.203
AAGCCTCC | 0.0849
CATTCCTA | -0.212
CGCCGAGA | 0.304
CAGCTTCC | -0.0366
CCGGGTTC | 0.337
CCCTCGGC | 0.207
CCCCGGGG | 0.412
CTTACAGA | -0.0798
CCACTCCA | -0.0346
AATCGGCA | 0.304
GACCCGGC | 0.184
CAGTTCCG | 0.348
GACAGGTA | -0.0451

Sequence | PBM E-score
TGCCGAAA | 0.325
AAGGCCGG | 0.434
CCACCGGA | 0.455
CCGCGCCG | 0.4
AATTCCCA | -0.035
CAGAGTCC | 0.0837
ATCGGAAA | 0.416
AATTCCGG | 0.48
CACTCCAC | -0.139
ACGGAGCC | 0.385
CGGACAAA | 0.425
GGGACATA | 0.0665
ATACCGGC | 0.354
CACCGGTA | 0.297
CAGCACCC | -0.0668
CGAGTCCA | -0.144
CAACTCGG | 0.139
TCTCCAAA | -0.126
AAATCTGT | -0.0526
CGACTGAG | -0.181
ATTCGGAC | 0.392
CTGAACTC | -0.141
CCCCGCAA | 0.225
AGATCGGA | 0.43
GAGTCCGC | 0.363

Sequence | PBM E-score
CATCTCCG | 0.463
GACTCGGA | 0.4
AAAAAGAG | -0.21
ATCCGTAA | 0.155
GTAGCGAC | -0.186
CGAGAACG | 0.232
TGGAGAAA | -0.0369
ATAGTGGC | -0.179
CTGAGTTC | 0.0225
ACATTGGT | -0.1
CTTTCGGC | 0.239
AACCTCCG | 0.466
CGTCTGGA | -0.166
AGCCGGGG | 0.26
GGGCGAAC | 0.0496
CCCGGGGA | 0.358
AGCCGGAA | 0.43
GGGAGACC | -0.0886
CGGGCCCA | 0.091
ATCCGACA | 0.382
GGATGCCA | -0.277
CAAGATTG | -0.151
AGGTAACG | -0.0647
CGCGGATA | 0.32
CCCCGGCC | 0.287

Sequence | PBM E-score
CCGGAAGG | 0.387
CCCGGAGA | 0.476
TACTGCTA | -0.151
GACTATGA | -0.11
ATTCGGAA | 0.36
TATCCGAA | 0.371
ACTTGACG | -0.135
ACTGACAG | -0.0502
ACGCTCCG | 0.399
CCCTCCAG | -0.0892
AGCGGAAA | 0.358
TAGTTTCA | -0.0254
AGGAAATC | 0.178
AATCCAGT | 0.108
GAGGGGTA | -2e-05
ACGCCGTA | 0.0546
GGTTCGTA | -0.0544
GCCTTTAC | -0.0652
CGGAGCCA | 0.402
AGGAGAAG | -0.151
AAATCCCA | -0.101
CACCGGTC | 0.183
AGTCCCCC | -0.261
CGGACTCA | 0.384
AGTTGCGC | 0.233

Sequence | PBM E-score
CTCCGAAC | 0.457
AAGTTCCG | 0.42
AACTCCGC | 0.49
ACGGGATC | 0.109
CTGCGGAC | 0.221
AAGATGGT | -0.0478
CGGAGAAC | 0.445
ACCTAACC | 0.0688
AGGAGCTA | -0.144
CCGGACTA | 0.458
CCTAGTAA | 0.00285
TCACTCCA | -0.0238
GCTAAATA | -0.231
AAACACCT | -0.135
ACCCGGGC | 0.273
CGGACCGA | 0.409
CTTCCGGC | 0.371
AGTAAGTG | -0.128
ACTCCACG | 0.0682
ACTCCCAT | -0.16
CATCGGAG | 0.457
GTCAACTA | -0.084
AGCGGATA | 0.287
AAAGAGTG | -0.158
AGCGGAAT | 0.385

Sequence | PBM E-score
CCCGGAAC | 0.4
TAGTCCAA | -0.0998
AATCGGTG | 0.126
CTGAGCGC | -0.145
GTTTAGGA | -0.122
AAAATCGA | -0.177
CCGTCCCG | 0.348
CAATCCCG | 0.368
ATTGATCC | 0.282
AACATGAC | -0.0624
CAACCCCC | -0.0384
ATTTAAAA | 0.114
ACTCCGAC | 0.481
AATTCCTG | 0.0336
AAACTCCG | 0.496
GTCAGATA | -0.151
CGCAGGGC | 0.049
ACTCCCGG | 0.396
CCCGAGAA | 0.293
AATGGTAA | 0.0806
CCAACTGG | -0.22
CACGGAGG | 0.394
ACCTCCGA | 0.454
CCCGGAAG | 0.39
ACTCCGCG | 0.462

Sequence | PBM E-score
GCTTCTAC | -0.123
CCGGACTC | 0.43
CATAGCCG | 0.23
CATTTGAG | -0.0532
CGACCACG | 0.0345
CCCTCGGA | 0.394
GTGGCGGA | 0.35
GCGTATAC | -0.00732
ACCTCCAC | 0.0767
CGGATCCG | 0.438
CCTCCTGC | -0.182
GTGAGATA | 0.052
AACTGTGG | -0.0559
TCGGAGCA | 0.455
ATAGTCCA | -0.109
GGATCGAA | 0.0293
CTCTTGGC | -0.239
GATAGTCA | -0.0752
AGATCGCC | -0.00696
AGAAGTCA | -0.0826
AGCGGAGA | 0.394
TAGTCCGA | 0.415
GGATGGGA | 0.0151
GTGGAGCA | -0.158
AAAGTCCA | -0.0593

Sequence | PBM E-score
CAGAGAAG | -0.15
GAAACCAA | 0.0455
CATGTACG | -0.0652
CGTAAGGC | -0.161
CCGGCGCC | 0.422
AATTAGCT | 0.0507
CATTCCGA | 0.391
AACGGACC | 0.251
AGGACTCC | 0.0662
CTAAAGAC | -0.12
AGTCCTGC | -0.116
GACAGGGC | -0.0701
AATACCGT | 0.211
AAGGCACA | -0.231
CCGATCGG | 0.43
CCTCCAAA | -0.14
AGCGCTCC | 0.0243
GCCAGAGA | -0.194
ACGGGATA | 0.261
CGTATCTC | 0.148
ATCTCAGG | -0.0988
CGTCGCAG | -0.192
ATTGCATC | -0.105
CTGCTTTA | 0.0716
ACGCTCCC | 0.0269

Sequence | PBM E-score
CATCGGGG | 0.314
TCCTCCCA | 0.0879
AGGGATTA | -0.223
AAGGCATT | -0.246
ATCTCGGA | 0.406
AACTCAGT | -0.15
GGATCGTA | -0.00905
CTGAGATC | -0.196
CCCACCGA | 0.00192
TGGAGCAA | -0.111
CCGGCGAA | 0.404
CGCGGACA | 0.345
TAAAGACA | -0.186
GTCGTCGA | -0.121
AACTCCAA | -0.00212
AATCCGGC | 0.425
ACATGCTC | -0.0918
ATCTTGAC | -0.292
ACCGCGGG | 0.299
CCGCGGGC | 0.367
CAAGGAGA | -0.105
ACTTCCGG | 0.435
AACCGGCC | 0.275
CTCAGGAA | -0.0459
GGCGGAAA | 0.328

Sequence | PBM E-score
GTAGGAGA | -0.0599
AGGCCGGG | 0.258
ATTAGCTC | -0.0566
GACGGAAC | 0.192
AGTCTCCA | -0.312
CGAGCAAC | -0.00501
CGGAGGAA | 0.436
AACTCCCC | 0.266
ACTCCCGA | 0.217
TACGCGGA | 0.309
GATCCGGA | 0.439
AGGAGGCC | -0.164
TATCGGGA | 0.288
ACGATTTA | 0.0466
AGGGAGCG | -0.14
AAACCCTC | -0.0128
CCAGCTCG | -0.106
AACCGGGC | 0.0679
CGATCGGC | 0.282
ATACAGCA | -0.0117
AGCCGCAC | -0.0107
CTCCGTCC | 0.449
TCCGAGAA | 0.421
CAGGAGAA | 0.0274
CAAGTCCC | -0.108

Sequence | PBM E-score
CTTCCGGA | 0.451
CAACAGAG | -0.0308
ACCGGGAA | 0.352
ATCCGGTG | 0.408
GCTCCGAC | 0.374
CTCCCCGC | 0.288
GAGAAGAC | 0.0429
CGGAGACG | 0.415
GCGATGCC | 0.0401
GGGCCGGA | 0.418
ATACCTTC | 0.0292
AAACCGGC | 0.356
AATGCGAG | 0.00781
AATGGAAT | 0.0961
CTGAGTCC | 0.00022
AATTTTCC | 0.358
CGGAGCTA | 0.42
ATAGTGAT | -0.203
CGGAACAG | 0.388
GCCCGGAC | 0.406
CCGCGGGA | 0.393
GGGAATAA | 0.261
GACGGAGC | 0.378
GGACTGAA | -0.00012
GGGAATAC | 0.176

Sequence | PBM E-score
ATTCCGGA | 0.46
CAAGCAGG | 0.00606
CGGATATC | 0.366
GAACGATC | 0.041
AGACGGAA | 0.238
ATAAGTGA | -0.229
GACCGGTA | 0.0914
AACCCCCG | 0.26
GGGGAATA | 0.141
AATCCGGA | 0.466
AATCCGAG | 0.288
ATCAGAGC | -0.0306
TAGTCCCA | -0.284
GGGTAACC | -0.0903
TCGGATAA | 0.403
ACCCCCGG | 0.334
CCGACGCC | 0.361
GGTCGGAC | 0.355
TTCAGGAA | -0.0794
AGTCCGAG | 0.43
CTGGAGAC | -0.222
GCGATTCC | 0.237
AGGGTTAG | -0.249
GACGCTGA | -0.214
